# PTPN22 act: activators of human LYP (PTPN22) phosphatase; activation, % at 2 µM; AID 697; 0.11% of 96,000 active; recombinant LYP, DiFMUP fluorescence; 0 = plate median, 100 = signal doubled; Q9Y2R2;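 active means activation at 2 µM above a set limit, the mean plus 5 SD, cut at about 37% in these data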
# FAK inh: blocks human focal adhesion kinase activity | biochemical FAK kinase activity assay | 0.84% of 97,000 active | Q05397 | inhibition, %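 (tested at 7 µM)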; in the data active means inhibition above about 19%;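 further: 0% = DMSO and 100% = reference compound high control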
# ERa coact inh: ER-alpha (human) coactivator binding inhibition. P03372. 1.7% of 86,000 active. inhibition, % at 25.6 µM. TR-FRET ER-alpha LBD / SRC-1 peptide, estradiol-bound; in the data active means inhibition above about 50%;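 further: 0% = receptor plus peptide control and 100% = peptide only without receptor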
# ERb coact inh: ER-beta (human) coactivator binding inhibition | AID 633 | Q92731 | 1.3% of 86,000 active | inhibition, % at 25.6 µM | TR-FRET ER-beta LBD / SRC1-Cy5 peptide binding; receptor agonist-loaded with 1 µM estradiol;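 active means compounds whose percent inhibition of the receptor-coactivator binding signal exceeds about 50% in the single-dose screen, limit read from the data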;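 further: 0% = receptor plus peptide wells without compound and 100% = peptide-only wells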
# PTPN22 inh 2: blocks human PTPN22 phosphatase activity | Q9Y2R2 | recombinant LYP catalytic domain, DiFMUP fluorescence | inhibition, % at 2 µM | 0.21% of 96,000 active;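 active means inhibition at 2 µM at or above a set limit, the screen mean plus 3 SD, cut at about 24% in these data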;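 further: 0% = DMSO with enzyme and 100% = enzyme fully blocked by orthovanadate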
# ERa coact pot: ER-alpha (human) coactivator binding potentiation; coactivator binding (% of control), % at 25.6 µM; P03372; TR-FRET ERalpha-LBD/SRC-Cy5 coactivator binding, 2 h; 100 = basal binding, no effect; 1.3% of 86,000 active; AID 639; in the data active means activity above about 200%;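 further: binding measured in presence of low estradiol as agonist stimulus; 0% = peptide alone without receptor and 100% = receptor with peptide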
# Starred values were filed as active, the others as inactive; · = not tested or not shown; [ ] = another dose, or the depositor's remark. Rows were chosen to be rich in hits. Some 3.4% of all compounds tested hit in one or more screens of this group.
SMILES,PTPN22 act,FAK inh,ERa coact inh,ERb coact inh,PTPN22 inh 2,ERa coact pot
O=c1c2c3nc4ccccc4nc3n(/N=C/c3ccco3)c2ncn1CCC1=CCCCC1,·,·,66*[fluorescence artefact?],40,·,85
c1ccc(-c2oc3ncnc(NCCCN4CCOCC4)c3c2-c2ccccc2)cc1,6,17,-4,8,-5,101
Cc1cc2cc(CNC(=O)c3ccc(Br)o3)ccc2n1C,·,·,74*[fluorescence artefact?],43,·,62
CCc1ccc(CNc2ccc(N3CCN(C(C)=O)CC3)cc2)cc1,-10,16,4,19,13,89
CCn1cc(C(=O)N=c2sc3ccccc3n2C)c(=O)c2ccc(C)nc21,0,-7,25,7,-2,250*
COc1ccc(C(=O)n2c(SC)nc3cc4c(cc32)OCCO4)cc1,0,2,·,·,4,·
Cc1nccc(-c2ccc(-n3cnc4ccccc43)cc2)n1,2,-2,-2,-4,-2,109
COc1ccc(-c2cc(C(F)(F)F)n3nc(C(=O)NCc4ccco4)cc3n2)cc1OC,-2,1,6,19,1,140
Cc1ccc(S(=O)(=O)Cc2ccc(C(=O)NCc3ccc4c(c3)OCO4)o2)cc1,-8,4,51*,43,11,62
O=c1[nH]c2ccc(Br)cc2c(-c2ccccc2)c1N1CCOCC1,-2,-8,30,19,0,429*[fluorescence artefact?]
C=C(C)Cn1c(N2CC(C)CC(C)C2)nc2c1c(=O)[nH]c(=O)n2C (configuration not stated),·,·,2,-5,·,107
Cc1nc2ccc(S(=O)(=O)NCC(=O)NCCN3CCCCCC3)cc2s1,-3,6,57*[fluorescence artefact?],22,3,54
Cc1cccc(Nc2nnc(-c3ccc(C(=O)N4C[C@H]5C[C@H](C4)c4cccc(=O)n4C5)cc3)c3ccccc23)c1,3,-6,2,-18,-2,101
O=C1C2C(C(=O)N1CCc1ccccc1)C1C=CC2C12CC2 (configuration not stated),-44,0,-3,5,45*,94
Cc1ccccc1NC(=O)CC1SCCNC1=O (configuration not stated),-9,-3,1,0,7,108
COc1ccc(C2CC(c3c(-c4ccccc4)c4cc(Cl)ccc4[nH]c3=O)=NN2S(C)(=O)=O)cc1OC (configuration not stated),-2,-2,69*,43,2,131
CC(C)CSc1nc2c(c(=O)[nH]c(=O)n2C)n1CC(O)COc1cccc2ccccc12 (configuration not stated),-13,-4,13,56*,13,75
N#CC1=C(N)n2c(s/c(=C\c3ccco3)c2=O)=C(C#N)C1c1ccco1 (configuration not stated),-1,1,75*[fluorescence artefact?],67*[fluorescence artefact?],-1,36
COc1cccc(C(c2sc3nc(C)nn3c2O)N2CCc3ccccc3C2)c1 (configuration not stated),·,·,5,-7,·,85
O=C1Nc2ccccc2C12OCCS2 (configuration not stated),·,·,-5,54*,·,96
O=C(COc1ccc2ccccc2c1)NCCNC(=O)COc1ccc2ccccc2c1,-6,-15,11,-4,6,317*[fluorescence artefact?]
CSC1=N/C(=C\c2ccc(Br)o2)C(=O)S1,5,8,69*,72*,-8,34
O=C(CCn1c(=S)[nH]c2cc3c(cc2c1=O)OCO3)N1CCc2ccccc2C1,-1,8,6,15,1,104
COC(=O)c1ccc2c(c1)NC(=O)C1CCCN21 (configuration not stated),·,·,81*[fluorescence artefact?],22,·,35
Cn1c(CNC(=O)c2ccc(Cl)cc2)nnc1SCC(=O)Nc1sc2c(c1C#N)CCCC2,-8,10,37,34,7,250*
SMILES,PTPN22 act,FAK inh,ERa coact inh,ERb coact inh,PTPN22 inh 2,ERa coact pot
CN1C(=O)COc2ccc(C(=O)c3oc4ccccc4c3-c3cnc4c(c3)COc3ccccc3-4)cc21,1,0,16,21,-1,317*[fluorescence artefact?]
COc1cc(C(=O)N2CCCN(c3nc4cc(C)ccc4cc3C#N)CC2)cc(OC)c1OC,·,·,6,5,·,80
CC(NC(=O)CCSc1nc(-c2ccc3c(c2)OCO3)cc(C(F)(F)F)n1)c1ccccc1 (configuration not stated),0,-2,90*,46,3,57
O=C1CC(c2ccco2)CC(O)=C1C=Nc1cc(Cl)ccc1O (configuration not stated),0,2,52*,48,-4,130
Cc1ccc(-c2nn3c(C)nnc3s2)cc1NC(=O)c1ccc(-c2ccc(Cl)cc2Cl)o1,·,·,67*[fluorescence artefact?],46,·,155
Clc1ccc(CNc2nnnn2-c2ccccc2)c(Cl)c1,8,4,·,·,-8,·
COc1ccc(-c2nc(C)c(C(C)=O)n2O)cc1OC,3,-3,-5,-4,-4,95
CCOC(=O)c1cnc(SC)nc1Sc1ccccc1,-5,3,26,0,2,107
Cc1ccc(/C=c2\sc3nc(-c4ccccc4Br)nn3c2=O)o1,-1,15,85*[fluorescence artefact?],66*,4,60
CC1CCN(C(=O)C2CCN(S(=O)(=O)c3cccc4nonc34)CC2)CC1,-2,-1,·,·,0,·
COCC(=O)Nc1ccc(S(=O)(=O)Nc2ncccn2)cc1,10,-2,·,·,-13,·
CCCCCCc1cc2cc(-c3nnc(-c4ccccc4OC)o3)c(=O)oc2cc1O,-46,2,47,28,46*,50
COc1ccc(NC(=O)c2cc(Cl)ccc2NC(=O)c2ccco2)c(OC)c1,5,0,16,10,-3,217*[fluorescence artefact?]
c1coc(-c2nn3c(-c4ccco4)nnc3s2)c1,-14,4,58*[fluorescence artefact?],55*,13,76
CC1=N/C(=C\c2ccc([N+](=O)[O-])cc2)C(=O)N1c1ccc(Br)c(C)c1,-6,6,·,·,11,·
CC(=O)OC1CC(C)(C)N(OC(=O)c2ccccc2)C(C)(C)C1,·,·,-5,-3,·,103
CC(C)C(=O)Nc1ccc(C(=O)NNC(=O)CCCOc2ccc(Cl)cc2Cl)cc1,-10,8,·,·,12,·
Cc1sc2ncnc(SCC(=O)c3ccc(Cl)s3)c2c1C,-14,1,0,-3,17,243*
CC(=O)c1c(N2CCN(C)CC2)[nH]c(-c2ccccc2)nc1=S,-1,1,-8,-5,3,101
COc1ccc2cc(C)c3nnc(SCC(=O)Nc4nc(-c5ccccc5)cs4)n3c2c1,-12,1,·,·,14,·
Cc1ccc(S(=O)(=O)N2CCCN(S(=O)(=O)c3ccc4c(c3)OCCO4)CC2)cc1,6,-1,-10,-11,-7,112
Cc1ccc(CNC(=O)c2cn(C3CCCCC3)c(=O)c3c2c2ccccc2n3C)o1,2,1,0,13,0,74
CCC(=O)Nc1cccc(NC(C)=O)c1,-2,0,84*[fluorescence artefact?],78*,4,27
CCOC(=O)c1cc2sc(C)cc2n1CC(=O)NCCc1ccccc1,-2,-2,-41,-10,4,932*[fluorescence artefact?]
O=C(O)c1cccc(-n2cccc2/C=N/O)c1,-9,1,76*[fluorescence artefact?],77*[fluorescence artefact?],8,46
Cc1nc(OCC(=O)c2ccc(Cl)cc2)c(C#N)c2c1COC(C)(C)C2,9,1,2,-9,-10,773*[fluorescence artefact?]

# Screening data deposited in PubChem BioAssay by several laboratories.
